From PubChem BioAssay AID1159580 (chemical genetic matrix, 2015)
“And” between values parts separate entries of the source, which are not always exact repeats. Equal values may be shown once. About 2,000 (36%) of roughly 5,500 compounds were called active. Roughly 18% stayed inconclusive and do not appear here. Cut-off read from the data, not from the text of the source: active = normalized growth mostly below about 0.91 (no sharp cut-off); inconclusive = no clear call, values can overlap the other calls; inactive = mostly above about 0.92. Some of the results follow.

Experiment: chemical genetic growth profiling, strain panel (AID 1159580);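 note: tested at 20 µM; growth read once vehicle control cultures reached saturation at 30 °C; 1 = growth at the plate median or of vehicle wells; lower values mean less growth of the strain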
Settings: S. cerevisiae deletion strains, growth OD

Measured: normalized growth

COc1ccc(-c2oc3c(CC=C(C)C)c(O[C@@H]4O[C@H](CO)[C@@H](O)[C@H](O)[C@H]4O)cc(O)c3c(=O)c2O[C@@H]2O[C@@H](C)[C@H](O)[C@@H](O)[C@H]2O)cc1
active: locus YBR021W, strain FUR4, stronger effect = lower value 1.19 [resistant]
inactive: locus YAL013W, strain DEP1, stronger effect = lower value 1.04 | locus YAL021C, strain ccr4, stronger effect = lower value 1.05 | locus YAL026C, strain drs2, stronger effect = lower value 1.05 | locus YAL030W, strain snc1, stronger effect = lower value 1.04 | locus YBL061C, strain skt5, stronger effect = lower value 1.03 | locus YBR009C, strain hhf1, stronger effect = lower value 1.03 | locus YBR023C, strain chs3, stronger effect = lower value 1.02 | locus YBR171W, strain sec66, stronger effect = lower value 1.06 | locus YBR229C, strain ROT2, stronger effect = lower value 1 | locus YBR231C, strain swc5, stronger effect = lower value 1.03 | locus YBR279W, strain paf1, stronger effect = lower value 1.03 | locus YCL011C, strain gbp2, stronger effect = lower value 1.03 | locus YCL016C, strain dcc1, stronger effect = lower value 1 | locus YCL029C, strain bik1, stronger effect = lower value 0.976 | locus YCL061C, strain MRC1, stronger effect = lower value 1.04 | locus YCL069W, strain vba3, stronger effect = lower value 1.02 | locus YCR088W, strain abp1, stronger effect = lower value 1.04 | locus YDL005C, strain med2, stronger effect = lower value 1.03 | locus YDL035C, strain GPR1, stronger effect = lower value 1 | locus YDL040C, strain nat1, stronger effect = lower value 1.02 | locus YDL074C, strain BRE1, stronger effect = lower value 0.988 | locus YDL101C, strain DUN1, stronger effect = lower value 0.989 | locus YDL185W, strain tfp1, stronger effect = lower value 0.955 | locus YDL192W, strain arf1, stronger effect = lower value 0.987 | locus YDR001C, strain nth1, stronger effect = lower value 1.04 | locus YDR069C, strain doa4, stronger effect = lower value 1.06 | locus YDR101C, strain arx1, stronger effect = lower value 0.975 | locus YDR137W, strain rgp1, stronger effect = lower value 1.07 | locus YDR150W, strain NUM1, stronger effect = lower value 1.01 | locus YDR159W, strain sac3, stronger effect = lower value 1.07 | locus YDR162C, strain NBP2, stronger effect = lower value 0.989 | locus YDR195W, strain ref2 1.05 | locus YDR297W, strain sur2, stronger effect = lower value 1.03 | locus YDR318W, strain mcm21, stronger effect = lower value 0.986 | locus YDR334W, strain swr1, stronger effect = lower value 1.04 | locus YDR335W, strain msn5, stronger effect = lower value 1.02 | locus YDR388W, stronger effect = lower value 0.99 | locus YDR392W, strain spt3, stronger effect = lower value 1 | locus YDR502C, strain sam2, stronger effect = lower value 0.989 | locus YEL003W, strain gim4, stronger effect = lower value 1.03 | locus YEL037C, strain rad23, stronger effect = lower value 1.03 | locus YEL061C, strain CIN8 (second series), stronger effect = lower value 1.04 | locus YEL061C, strain CIN8, stronger effect = lower value 0.993 | locus YER015W, strain faa2, stronger effect = lower value 1.02 | locus YER016W, strain bim1, stronger effect = lower value 1.03 | locus YER110C, stronger effect = lower value 0.966 | locus YER111C, strain swi4, stronger effect = lower value 1.05 | locus YER155C, strain BEM2 (second series), stronger effect = lower value 1.05 | locus YER155C, strain BEM2, stronger effect = lower value 1 | locus YER167W, strain BCK2, stronger effect = lower value 1.01 | locus YFR010W, strain ubp6, stronger effect = lower value 1.05 | locus YGL078C, strain dbp3, stronger effect = lower value 0.983 | locus YGL086W, strain mad1, stronger effect = lower value 0.975 | locus YGL167C, strain pmr1, stronger effect = lower value 1.02 | locus YGL173C, strain kem1, stronger effect = lower value 1.05 | locus YGL227W, strain vid30, stronger effect = lower value 1.04 | locus YGL240W, strain doc1, stronger effect = lower value 1.04 | locus YGL248W, strain PDE1, stronger effect = lower value 1.01 | locus YGL253W, strain hxk2, stronger effect = lower value 0.946 | locus YGR078C, strain PAC10, stronger effect = lower value 1 | locus YGR135W, strain pre9, stronger effect = lower value 1 | locus YGR252W, strain gcn5, stronger effect = lower value 1.06 | locus YHR013C, strain ard1, stronger effect = lower value 1.03 | locus YHR027C, strain rpn1, stronger effect = lower value 1.03 | locus YHR030C, strain SLT2, stronger effect = lower value 0.99 and 1.02 | locus YHR079C, strain IRE1 (second series), stronger effect = lower value 0.965 | locus YHR079C, strain IRE1, stronger effect = lower value 1.03 | locus YHR094C, strain hxt1, stronger effect = lower value 0.988 | locus YHR129C, strain ARP1, stronger effect = lower value 0.996 | locus YHR142W, strain chs7, stronger effect = lower value 1.01 | locus YHR200W, strain rpn10, stronger effect = lower value 0.997 | locus YIL066C, strain RNR3, stronger effect = lower value 1.02 | locus YIL073C, strain SPO22, stronger effect = lower value 0.924 | locus YIL125W, strain kgd1, stronger effect = lower value 0.985 | locus YIR030C, strain dcg1, stronger effect = lower value 0.983 | locus YJL092W, strain hpr5, stronger effect = lower value 1.04 | locus YJL095W, strain BCK1 (second series), stronger effect = lower value 1.03 | locus YJL095W, strain BCK1, stronger effect = lower value 0.975 and 1.02 | locus YJL115W, strain asf1, stronger effect = lower value 1.05 | locus YJL129C, strain trk1, stronger effect = lower value 1.02 | locus YJL134W, strain LCB3, stronger effect = lower value 1.01 | locus YJL154C, strain vps35, stronger effect = lower value 1.04 | locus YJL164C, strain tpk1, stronger effect = lower value 1.01 | locus YJL166W, strain qcr8, stronger effect = lower value 1.04 | locus YJL168C, strain set2, stronger effect = lower value 0.985 | locus YJL187C, strain SWE1 (second series), stronger effect = lower value 0.987 | locus YJL187C, strain SWE1, stronger effect = lower value 1.02 | locus YJR043C, strain POL32, stronger effect = lower value 1.04
